Sfp PPTase inh – qHTS Assay for Inhibitors of Bacillus subtilis Sfp phosphopantetheinyl transferase (PPTase); 4'-phosphopantetheinyl transferase ffp (Bacillus subtilis), Q9F4F7; Biochemical Sfp PPTase activity, qHTS; Potency, µM, usual class: inhibitors; 3.5% of 310,000 active;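 further: the enzyme is Sfp with the accession as filed and its product quenches rhodamine fluorescence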
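Reaction rates are the 30-min fluorescence difference (ex 525, em 598 nm) in wells containing 15 nM Sfp, 5 uM rhodamine-CoA and 12.5 uM BHQ-2-YbbR at pH 7.6 with 10 mM MgCl2.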
BAZ2B block – qHTS Assay for Inhibitors of BAZ2B; AlphaScreen BAZ2B-H3K14Ac peptide displacement; 4.4% of 360,000 active; Bromodomain adjacent to zinc finger domain protein 2B (Homo sapiens), Q9UIF8; AID 504333, 2011; Potency, µM (doses to about 114 µM), hits mostly inhibitors; further: nearly all actives have a fitted effect of over 60% in size
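In this displacement format the biotinylated H3(5-23) peptide acetylated at Lys14 serves as ligand at 50 nM, with BAZ2B at 50 nM in PBS pH 7.4 containing 0.01% Tween-20. Donor and acceptor beads are 10 ug/mL final.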
HP1b chromo inh – HTS for Inhibitors of HP1-beta Chromodomain Interactions with Methylated Histone Tails; 0.56% of 390,000 active; Potency, µM (titrated, usually from 114 µM), actives largely listed as inhibitors; Chromobox protein homolog 1 (Homo sapiens), P83916; AlphaScreen HP1-beta / biotin-H3K9me3 peptide binding; further: nearly all actives have a fitted effect of over 70% in size
Target sequence (P83916 whole entry, looked up): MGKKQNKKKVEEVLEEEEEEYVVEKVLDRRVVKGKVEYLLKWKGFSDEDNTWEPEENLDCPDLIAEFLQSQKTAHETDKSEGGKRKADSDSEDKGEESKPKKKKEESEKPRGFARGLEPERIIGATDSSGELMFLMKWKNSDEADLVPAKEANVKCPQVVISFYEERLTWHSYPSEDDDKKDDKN
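HP1-beta protein (50 nM final) preincubated 30 min at room temperature with biotinylated H3(1-18)K9me3 peptide (50 nM) in PBS pH 7.4, 0.01% Tween-20, then compound added for 30 min. AlphaScreen streptavidin donor/nickel chelate acceptor beads (10 ug/mL final), 30 min dark, luminescence read.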
12-LOX inh – Primary qHTS assay for inhibitors of human arachidonate 12S-lipoxygenase (ALOX12): Round 2. AID 1671190, 2021. 1.1% of 580,000 active. Potency, µM (titrated, usually from 108 µM), most hits filed as inhibitors. purified 12hLO, xylenol orange hydroperoxide absorbance. Polyunsaturated fatty acid lipoxygenase ALOX12 (Homo sapiens), P18054
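Purified human 12hLO at 150 nM in 25 mM Hepes, 0.01% Triton X-100, pH 7.0, preincubated 15 min at room temperature with compound. Reaction started with 40 uM arachidonic acid, 30 min at room temperature. Hydroperoxide measured by Fe-xylenol orange, 573/405 nm absorbance ratio.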
JMJD2A Tudor – qHTS Assay for Inhibitors of JMJD2A-Tudor Domain. 4.4% of 390,000 active. Lysine-specific demethylase 4A (Homo sapiens), O75164. Potency, µM (series often up to 114 µM), most hits filed as inhibitors. AlphaScreen JMJD2A-Tudor / H3K4me3 peptide binding; further: nearly all actives have a fitted effect of over 50% in size
G9a inh – qHTS Assay for Inhibitors of Histone Lysine Methyltransferase G9a; Histone-lysine N-methyltransferase EHMT2 (Homo sapiens), Q96KQ7; G9a H3K9 monomethylation, AlphaScreen, 2 h; Potency, µM (titrated, usually from 102 µM), actives largely listed as inhibitors; 8.8% of 350,000 active; AID 504332, 2011; further: nearly all actives have a fitted effect of over 75% in size
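Compounds were preincubated with 20 nM G9a for 15 min, after which biotinylated H3K9 peptide (500 nM) and SAM (20 uM) started a 2 h room-temperature reaction. Monomethylated product was quantified by antibody-based AlphaScreen chemiluminescence.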
Sfp PPTase conf – Confirmation qHTS Assay for Inhibitors of Bacillus subtilis Sfp phosphopantetheinyl transferase (PPTase). shares compounds with Sfp PPTase inh. Sfp PPTase enzymatic assay, qHTS titration. Potency, µM (titrated, usually from 114 µM), actives largely listed as inhibitors. 79% of 380 active. AID 2701, 2010
Target sequence (Q9F4F7 whole entry, looked up): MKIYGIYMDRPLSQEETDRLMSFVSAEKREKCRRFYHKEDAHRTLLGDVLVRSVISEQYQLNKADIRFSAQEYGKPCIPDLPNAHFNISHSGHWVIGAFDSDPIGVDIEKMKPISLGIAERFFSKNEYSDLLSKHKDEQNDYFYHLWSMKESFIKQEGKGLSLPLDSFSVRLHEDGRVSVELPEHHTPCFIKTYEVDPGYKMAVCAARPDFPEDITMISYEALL
Sfp PPTase gel – Gel-Based Assay for Inhibitors of Bacillus subtilis Sfp phosphopantetheinyl transferase (PPTase). shares compounds with Sfp PPTase inh. purified Sfp, gel-based phosphopantetheinylation read-out. Potency, µM, most hits filed as inhibitors. 20% of 210 active. AID 2707, 2010;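 active means potency below 100 µM; inconclusive means dose-dependent response but potency above 100 µM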;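 further: potency is an IC50 for inhibitors of Sfp transfer activity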
Of the large screens only hits and unclear results are named; the others gave an inactive call (follow-up assays come after a bar, where shown); ! = not confirmed by another sample. Only some compounds are listed: those with a hit (about 8.7% of all), similar ones and a draw of the others. Unless noted, the call rests on the fitted dose curve; in most records, active means well fitted curve in the direction sought with a large enough effect; inconclusive means small, poorly fitted or top-dose-only effect, or another doubt; inactive means no such curve, though single readings can be large; an effect the other way counts as inactive or inconclusive.

CN(C)c1ccc(C(=S)N2CCN(Cc3ccccc3)CC2)cc1	Sfp PPTase inh 2.24µM, BAZ2B block 35.5µM, HP1b chromo inh inconclusive, JMJD2A Tudor 56.2µM, G9a inh 8.91µM | Sfp PPTase conf 11.8µM
O=S(=O)(NCCc1ccncc1)c1cc(Br)ccc1F	none
CCc1ccc(N2CC(c3noc(-c4cc(F)ccc4F)n3)CC2=O)cc1 (stereo not drawn)	none (no result: Sfp PPTase inh, BAZ2B block, HP1b chromo inh, JMJD2A Tudor, G9a inh)
Cc1nnsc1C(=O)N[C@H]1CCN(C(=O)COCC(=O)O)[C@H](C(=O)N[C@H](Cc2ccccc2)C(N)=O)C1	none (no result: Sfp PPTase inh, BAZ2B block, HP1b chromo inh, JMJD2A Tudor, G9a inh)
COc1ccc(-n2cc(CNCc3cccnc3)c(-c3cccc(F)c3)n2)cc1	none
c1csc(-c2nc3ccccc3s2)c1	Sfp PPTase inh 35.5µM, 12-LOX inh inconclusive, G9a inh 20µM | Sfp PPTase conf 46.9µM | Sfp PPTase gel inconclusive
N/C(CN1CCCC1)=N\O	none (no result: Sfp PPTase inh, BAZ2B block, HP1b chromo inh, JMJD2A Tudor, G9a inh)
COc1ccc(-c2ccnc(-c3nnc(C)n3CCN(C)C)c2)cc1OC	none (no result: Sfp PPTase inh, BAZ2B block, HP1b chromo inh, JMJD2A Tudor, G9a inh)
C[C@@H](NCCCc1cccc(C(F)(F)F)c1)c1cccc2ccccc12	Sfp PPTase inh 79.4µM, 12-LOX inh 8.91µM!, G9a inh inconclusive (no result: BAZ2B block, HP1b chromo inh, JMJD2A Tudor) | Sfp PPTase conf 23.5µM
CCOC(=O)c1c(-c2ccc(OC)cc2)csc1NC(=O)C1CCCO1 (stereo not drawn)	Sfp PPTase inh 15.8µM, 12-LOX inh inconclusive, G9a inh 12.6µM | Sfp PPTase conf 33.2µM
CCN1CCN(C(=S)c2ccc(O)cc2)CC1	Sfp PPTase inh 2.82µM, 12-LOX inh inconclusive, G9a inh 6.31µM | Sfp PPTase conf 8.35µM
Cc1cc(C(=O)Nc2nc3c(s2)CCCC3)no1	none
COC(=O)c1sc2ccccc2c1C(=O)OC	G9a inh inconclusive
CN1CCN(C(=S)c2ccc(Br)cc2)CC1	Sfp PPTase inh 1.26µM, G9a inh 20µM | Sfp PPTase conf 13.2µM
Cc1cnc(C(=O)N2CCC(N3C(=O)C4(CCCC4)C3c3scnc3C)CC2)cn1 (stereo not drawn)	none (no result: Sfp PPTase inh, BAZ2B block, HP1b chromo inh, JMJD2A Tudor, G9a inh)
Cc1ccc(-c2cc(C(=O)N3CCN(c4ncccn4)CC3)c3cc(Br)ccc3n2)o1	Sfp PPTase inh 7.94µM, BAZ2B block inconclusive, HP1b chromo inh inconclusive, 12-LOX inh inconclusive, JMJD2A Tudor 35.5µM, G9a inh inconclusive | Sfp PPTase conf 4.69µM
COC(=O)c1sc2ccccc2c1N	Sfp PPTase inh 14.1µM, 12-LOX inh 35.5µM, G9a inh inconclusive | Sfp PPTase conf 46.9µM
O=C(O)/C(=C\c1cccc(O)c1)c1ccc(S(=O)(=O)N2CCCC2)s1	BAZ2B block inconclusive, G9a inh inconclusive (no result: Sfp PPTase inh)
CCN(CC)c1ccc(NC(=O)COC(=O)CSc2ccc(Br)cc2C)cc1	Sfp PPTase inh 3.55µM, BAZ2B block 10µM, HP1b chromo inh 15.8µM, 12-LOX inh inconclusive, JMJD2A Tudor 17.8µM, G9a inh 8.91µM | Sfp PPTase conf inconclusive | Sfp PPTase gel inconclusive
COc1ccc(-c2noc([C@@H]3CCCN3C(=O)CCCc3ccccc3)n2)cc1	none (no result: Sfp PPTase inh, BAZ2B block, HP1b chromo inh, JMJD2A Tudor, G9a inh)
c1ccc2sc(N3CCOCC3)nc2c1	none
O=C(O)C(O)c1ccco1 (stereo not drawn)	Sfp PPTase inh 44.7µM, BAZ2B block 8.91µM, HP1b chromo inh inconclusive, JMJD2A Tudor 22.4µM, G9a inh 11.2µM (no result: 12-LOX inh) | Sfp PPTase conf inconclusive | Sfp PPTase gel inactive

From PubChem BioAssay
